The source of these data is PubChem BioAssay AID504697 (The Scripps Research Institute Molecular Screening Center, 2011).

A number with no mark means an inactive call. Calls of active or inactive are those of the source.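 The calls were made as follows: active = EC50 at or below 10 µM; inactive = EC50 above 10 µM.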

The term EC50 denotes the concentration that produces a half-maximal response.

The nature of the experiment: fluorescence interference artefacts, compound only, dose response, artefact control for cardiac thin filament activator project, biochemical, no RTF in test wells (AID 504697).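 Also: emission near 535 nm under roughly 485 nm excitation as for IANBD.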 The conditions noted are these: compound-only fluorescence in RTF assay buffer with Ca2+ (no RTF in test wells), artifact counterscreen. (Counterscreens check selectivity or assay interference.)
In the case of `C/C(O)=c1/ccc2cccc3nc(C)nc1c23`, the EC50 was over 23.8 µM.
On to `CCC(/C=C1\Oc2ccc(OC)cc2N1C)=C\c1sc2ccccc2[n+]1CCCS(=O)(=O)[O-]`, for which the EC50 was 2.92 µM (active).
With `C=COc1ccc(N2C(=O)c3ccccc3OC2C)cc1` (configuration not stated), the EC50 is over 71.4 µM.
For the compound `O=[N+]([O-])c1ccc(/C=C/C2=NN(c3ccccc3)C(c3ccco3)C2)cc1` (configuration not stated), the 50% effective concentration (EC50) is 1.04 µM (active).
For `CCN(CC(=O)Nc1ccccc1C(F)(F)F)C(=O)c1ccc(-n2nc(C)c(CCC(=O)OC)c2C)cc1` the value was over 71.5 µM; for `Cn1nccc1NC(=O)Nc1cccc(Cl)c1Cl`, over 71.4 µM; for `COc1ccc(/C=N/NC(=O)c2cc(OC)c(OC)c(OC)c2)cc1CN1CCc2cc(OC)c(OC)cc2C1C` (configuration not stated), over 71.5 µM.
For the compound `CN(Cc1ccccc1)C(=O)c1[nH]cnc1C(=O)NCc1ccccc1`, the EC50 was over 71.6 µM.
As for `Cc1ccc(C)c(C(=O)CSc2n[nH]c(C(C)C)n2)c1`, the EC50 is over 71.5 µM.
For `Cc1ccnc(N/C=C(\C#N)c2nc(-c3cccc(Br)c3)cs2)c1` the value was 1.59 µM (active); for `COc1ccc(CCNC(=O)COC(=O)c2cc(=O)[nH]c3ccccc23)cc1`, over 71.5 µM; for `O=C(Nc1ccc(Cl)cn1)C1COc2ccccc2O1` (configuration not stated), over 71.5 µM.
For `O=C(COc1ccccc1F)NC1CC1` the value was over 71.5 µM; for `CCn1cc(C(=O)NCCC(=O)NCCO)c(=O)c2cc3c(cc21)OCO3`, over 71.4 µM; for `CCN(CC)c1ccc(/C=c2\sc3nc4ccccc4n3c2=O)c(O)c1`, 14.4 µM.
`CC(=O)Nc1ccc(N=Cc2nc(-c3ccc(C)cc3)oc2O)cc1`: the EC50 is 20 µM.
As for `O=C(CSc1nnc(COc2ccccc2)o1)N1CCN(c2ccccc2)CC1`, the EC50 was over 71.5 µM.
Consider `CN1c2ccccc2C(O)=C(C(=S)Nc2ccc(F)c(Cl)c2)S1(=O)=O`, for which the EC50 was over 71.5 µM.
The value for `COC(=O)c1sc(N2C(=O)C(O)=C(C(=O)c3ccc(C)o3)C2c2ccc(F)cc2)nc1C` (configuration not stated) was over 71.4 µM; that for `Fc1ccc(-c2nnc(-c3ccc(Cl)cc3Cl)o2)cc1` was over 71.5 µM; that for `Cc1nnc(SCC(=O)NC(C)(C)C)n1C1CCCCC1` was over 71.5 µM.
The value for `O=C1c2cccc3c(N4CCCCC4)ccc(c23)C(=O)N1c1cccc(O)c1` was 5.54 µM (active).
For `Cc1ccc(C(=O)Nc2ccc3c(c2)ncn3C)cc1` the value was over 71.4 µM; for `C=CCN1C(=O)c2ccccc2NC1c1cc(Br)cs1` (configuration not stated), over 71.5 µM.
Turning to `CC(C(=O)c1ccc(Br)cc1)[n+]1cccc2ccccc21` (configuration not stated), the EC50 was over 71.5 µM.
For `COc1ncnc2c1N=C1CC(C)(C)CC(N)=C1S2` the value was 23.5 µM; for `O=C(CCSc1ccccc1)N1CCN(C(=O)c2ccco2)CC1`, over 71.5 µM.
For `CN(C)c1ccc(N=Cc2nc(-c3ccccc3)oc2O)cc1` the value was 6.84 µM (active).
For `O=C(N/N=C/c1sc2ccccc2c1O)c1ccccc1` the value was 17.9 µM.
On to `Cc1ccccc1-n1nnnc1SCC(C)C`, for which the EC50 was over 71.5 µM.
For `CCN(CC)c1ccc(/C=c2\sc3nnc(-c4ccccc4Cl)n3c2=O)cc1` the value was 0.644 µM (active); for `C=CCn1c(=O)[nH]c2nc3cc(N=CN(C)C)c(C)cc3nc2c1=O`, 4.96 µM (active); for `CN1CCC2(CC1)C1CN(C)CC=C1C(C#N)=C(N)C2(C#N)C#N` (configuration not stated), 23.5 µM.
Take `O=C(Cn1cnc2c(cnn2-c2ccccc2)c1=O)Nc1ccc(S(=O)(=O)N2CCOCC2)cc1`: the EC50 was over 71.5 µM.
For `Cc1cc(/C=C2/C(=O)N(C)C(=S)N2C)ccc1N1CCCC1` the value was 28.8 µM; for `CCOc1cc(N2CCOCC2)c(OCC)cc1NC(=O)CCS(=O)(=O)c1ccc(Cl)cc1`, over 71.5 µM.
For `COc1ccc(N=C2NC(=O)S/C2=C\c2ccc(N(C)C)cc2)cc1` the value was 5.67 µM (active).
